Test results reported in PubChem BioAssay (Tox21).
The source made the active and inactive calls. Calls come from the whole dose curve; as a rule, active = well fitted curve in the direction sought with a large enough effect in the repeat runs; inconclusive = weak or mixed curves; inactive = flat fitted curve, though single readings scatter.

Test: qHTS assay to test for compound auto fluorescence at 590 nm (red) in HEK293 cells (AID 720679)
Conditions: red autofluorescence 540/590 nm; series mostly up to 91.3 µM
Source text: National Center for Advancing Translational Sciences [NCATS]
NIH Chemical Genomics Center [NCGC]
U.S. Environmental Protection Agency [EPA]
National Institutes of Environmental Health Sciences [NIEHS]
National Toxicology Program [NTP]
U.S. Food and Drug Administration [FDA]
Compound auto fluorescence often interferes with screening of the compound library against various biological targets and signaling pathways. Some of these compounds may have fluorophoric properties. Such properties may interfere with the assay outputs resulting in false positives and/or negatives. To decrease such complications and ensure the compound activities are relevant in terms of biological response, the Tox21 10K compound library was screened for auto fluorescence.
From the fluorophores used as reporter signals in our screening assays, the auto fluorescence equivalencies of compounds against three fluorophores have been evaluated: Triamterene, Fluorescein and Rose Bengal sodium for blue, green and red fluorescence, respectively. The fluorescence intensities were measured using Excitation/Emission wavelengths at 405/460nm, 485/535nm and 540/590nm for blue, green and red labels, respectively. This assay includes the red fluorescence data.
Tox21 Assay Protocol Summary:
2,000 HEK293 cells in 5 uL of culture medium containing 10% dialyzed FBS per well were dispensed into black wall/clear bottom 1536-well plates using a Multidrop Combi Dispenser (Thermo Scientific). The assay plates were incubated for 4-5 hr at 37C to allow cell attachment to the well bottom, followed by the transfer of 23 nL compound or DMSO vehicle by a pintool work station (Kalypsys, San Diego, CA). After the assay plates were incubated overnight at 37C and 5% CO2, fluorescence intensities in the assay plates were measured by an Envision (PerkinElmer, Shelton, CT) plate reader using three labels for measuring blue, green and red fluorescence at […] 460, 535 and 590nm respectively.
% is set by controls: 0 for no effect and ±100 for the full control effect.

Row | SMILES | outcome | fluorescence, % of fluorescent control
1 | C[Si](NC1CCCCC1)(NC1CCCCC1)NC1CCCCC1 | inactive | 
2 | CCN(Cc1cccc(S(=O)(=O)O)c1)c1ccc(C(=C2C=CC(=[N+](CC)Cc3cccc(S(=O)(=O)[O-])c3)C=C2)c2ccccc2)cc1 | inactive | 
3 | Nc1nccs1 | inactive | 
4 | CC(Cl)C(Cl)Cl (stereo not given) | inactive | 
5 | CCC(C)=O | inactive | 
6 | CCc1c2c(nc3ccc(OC(=O)N4CCC(N5CCCCC5)CC4)cc13)-c1cc3c(c(=O)n1C2)COC(=O)[C@]3(O)CC | inactive | 
7 | COc1ccccc1N=Nc1c(S(=O)(=O)O)cc2cc(S(=O)(=O)O)cc(NC(C)=O)c2c1O | inactive | 
8 | [O]=[Bi] |  | 0.261% [at 3.72 µM] (inactive)
9 | CC1(C)C(=O)N(Br)C(=O)N1Cl | inactive | 
10 | CO[C@H]1C=CO[C@@]2(C)Oc3c(C)c(O)c4c(O)c(c5c(c4c3C2=O)=NC2(CCN(CC(C)C)CC2)N=5)NC(=O)/C(C)=C\C=C/[C@H](C)[C@H](O)[C@@H](C)[C@@H](O)[C@@H](C)[C@H](OC(C)=O)[C@@H]1C | inactive | 
11 | CCCCCCOC(=O)CCCCCCCC(=O)OCCCCCC | inactive | 
12 | CC(C)CCCCCOC(=O)CCCCC(=O)OCCCCCC(C)C | inactive | 
13 | Cc1cc2nc3ccc(=[N+](C)C)cc-3sc2cc1N | inactive | 
14 | O=S(=O)(c1ccccc1)c1ccc(Cl)cc1 | inactive | 
15 | COc1cc2[nH]c(=O)[nH]c(=O)c2cc1OC |  | -0.538% [at 18.6 µM] (inactive)
16 | C[C@]12CCC(=O)C=C1C=C[C@@H]1[C@@H]2CC[C@@]2(C)[C@H]1CC[C@@]21CCC(=O)O1 | inactive | 
17 | Cc1cnc(C)c(C)n1 | inactive | 
18 | O=C(N[C@@H](c1ccccc1)[C@@H]1CCCCN1)c1cccc(C(F)(F)F)c1Cl | inactive | 
19 | Oc1ccc(Nc2ccccc2)cc1 | inactive | 
20 | CC(C)C(OC(=O)c1ccccc1)C(C)(C)COC(=O)c1ccccc1 (stereo not given) | inactive | 

Row | SMILES | outcome | fluorescence, % of fluorescent control
21 | CCNC(=O)N1CCN(CCCC(c2ccc(F)cc2)c2ccc(F)cc2)CC1 | inactive | 
22 | CCCCCCCCCCCCCCCCBr |  | -0.108% [at 18.6 µM] (inactive)
23 | O=C(O)c1cccc(O)c1 | inactive | 
24 | Cc1cc(C(=C2C=CC(=Nc3ccc(S(=O)(=O)O)cc3S(=O)(=O)O)C=C2)c2ccc(Nc3ccc(S(=O)(=O)O)cc3)cc2)ccc1N | inactive | 
25 | CO/N=C1\CN(c2nc3c(cc2F)c(=O)c(C(=O)O)cn3C2CC2)CC1CN (stereo not given) | inactive | 
26 | Cc1ccc(Nc2nccc(N(C)c3ccc4c(C)n(C)nc4c3)n2)cc1S(N)(=O)=O | inactive | 
27 | CCN(CC)CCNC(=O)c1ccc(NC(C)=O)cc1 | inactive | 
28 | ON(Cc1ccccc1)Cc1ccccc1 | inactive | 
29 | CC(=O)Nc1ccccc1C | inactive | 
30 | Nc1nc(Cl)nc2c1ncn2[C@@H]1O[C@H](CO)[C@@H](O)[C@@H]1F | inactive | 
31 | COc1ccc(C(=O)c2cccc(O)c2)c(OC)c1 | inactive | 
32 | CC(N)CN (stereo not given) | inactive | 
33 | Cc1ccc(S)cc1 | inactive | 
34 | CN1CCN(c2c(F)cc3c(=O)c(C(=O)O)cn4c3c2OCN4C)CC1 | inactive | 
35 | CC(=O)OCC(=O)[C@@]12OC(C)(C)O[C@@H]1C[C@H]1[C@@H]3C[C@H](F)C4=CC(=O)C=C[C@]4(C)[C@@]3(F)[C@@H](O)C[C@@]12C |  | 0.156% [at 18.6 µM] (inactive)
36 | CCn1cc(C(=O)O)c(=O)c2cc(F)c(N3CCNCC3)nc21 |  | -0.616% [at 18.6 µM] (inactive)
37 | C[N+]1(C)CCC(=C(c2ccccc2)c2ccccc2)CC1 |  | -0.153% [at 18.6 µM] (inactive)
38 | O=C(/C=C/c1ccccc1)OCCCc1ccccc1 | inactive | 
39 | CCOC(=O)OCC | inactive | 
40 | CCCCN(CCCC)C(=S)SSC(=S)N(CCCC)CCCC | inactive | 
